# Inconclusive results are not listed. A number with no mark means an inactive call. Active and inactive are the calls of the source. Calls follow the shape of the full dose curve.
# Biological target: Acetylcholinesterase (Homo sapiens) (UniProt P22303)
# Assay: Acetylcholinesterase (AChE) small molecule antagonists: fluorescence cell-based qHTS assay (AID 1347398); also: nearly all actives have a fitted effect of over 50% in size
# Conditions: SH-SY5Y cells; Potency: AChE activity; outcome: AChE activity; series mostly up to 115 µM; activity change, negative = inhibition: at the top concentration
# How it was run: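 Fluorimetric cell-based assay: intact SH-SY5Y cells, 30 min compound preincubation at 37 C, acetylthiocholine substrate with thiol probe Thiolite Green, 40 min RT development, fluorescence 490/520 nm.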
# % is scaled to controls: 0 for no effect and ±100 for the full control effect.
# Chain of Acetylcholinesterase (Homo sapiens) (P22303 whole entry, looked up): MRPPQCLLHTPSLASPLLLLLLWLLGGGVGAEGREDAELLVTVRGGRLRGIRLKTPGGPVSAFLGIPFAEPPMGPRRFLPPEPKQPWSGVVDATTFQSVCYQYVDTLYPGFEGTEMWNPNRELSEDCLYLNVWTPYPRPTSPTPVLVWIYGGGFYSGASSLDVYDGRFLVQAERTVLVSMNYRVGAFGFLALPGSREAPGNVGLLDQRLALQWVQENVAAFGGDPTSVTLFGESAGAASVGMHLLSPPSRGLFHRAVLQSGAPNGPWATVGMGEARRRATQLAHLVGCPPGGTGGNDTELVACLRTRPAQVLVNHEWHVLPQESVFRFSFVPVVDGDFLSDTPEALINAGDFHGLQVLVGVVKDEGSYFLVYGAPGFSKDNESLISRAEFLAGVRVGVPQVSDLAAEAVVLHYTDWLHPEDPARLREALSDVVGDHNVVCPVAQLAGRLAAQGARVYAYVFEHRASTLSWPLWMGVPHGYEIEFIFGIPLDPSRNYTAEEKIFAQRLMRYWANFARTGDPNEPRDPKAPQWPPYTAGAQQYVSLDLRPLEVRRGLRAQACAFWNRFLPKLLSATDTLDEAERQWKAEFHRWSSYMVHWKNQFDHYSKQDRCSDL
SMILES,"activity change, negative = inhibition",Potency
Cc1cc(NS(=O)(=O)c2ccc(N)cc2)nc(C)n1,0.0805% [at 53.7 µM],
CCCC(CCC)(C(=O)OCC)C(=O)OCC,8.65% [at 53.7 µM],
Cc1cc(=O)[nH]c(=O)[nH]1,-0.593%,
CCCCCCCC/C=C\CCCCCCCC(=O)OC[C@@H](O)[C@H]1OC[C@H](O)[C@H]1O,-15.1%,
O=C(O)[C@H](O)[C@@H](O)[C@H](O)[C@H](O)CO,,inactive
CCC(CO)CO,1.15%,
O=S(=O)(O)c1cccc2c(S(=O)(=O)O)cccc12,-0.451%,
Cc1ccc(NC(=O)N(C)C)cc1NC(=O)N(C)C,-1.12%,
C[C@]12CC[C@@H]3c4ccc(O)cc4CC[C@H]3[C@@H]1CC[C@@H]2O,,inactive
Nc1ccc2cc(S(=O)(=O)O)ccc2c1,3.85%,
Cc1c(C(=O)O)cccc1[N+](=O)[O-],2.43%,
CCCCOC(=O)c1ccccc1C(=O)OCC(CC)CCCC (stereo not given),-7.8%,
Cc1cc(C)cc(O)c1,,inactive
CC1CC(C)C(=O)C1=O (stereo not given),6.37%,
CC(O)CNCC(C)O (stereo not given),,inactive
Oc1ccc(/C=C/c2cc(O)cc(O)c2)cc1,,inactive
CN(C)c1ccncc1,-6.62%,
c1cc(N(CC2CO2)CC2CO2)ccc1OCC1CO1 (stereo not given),,inactive
CC(=O)c1ccc(S(=O)(=O)NC(=O)NC2CCCCC2)cc1,,inactive
C[Si](C)=O,0.274% [at 10.5 µM],

SMILES,"activity change, negative = inhibition",Potency
Cc1ccc2c(c1)C(=O)OC2=O,,inactive
Cc1nc2ccccc2s1,4.22%,
CNc1c2c(nn1C)CCCC2,0.458% [at 53.7 µM],
COc1cc([C@H]2Oc3cc([C@H]4Oc5cc(O)cc(O)c5C(=O)[C@@H]4O)ccc3O[C@@H]2CO)ccc1O,-13.7%,
CCNc1cccc(C)c1,,inactive
FC(F)(F)C(F)(F)C(F)(F)C(F)(F)C(F)(F)C(F)(F)C(F)(F)C(F)(F)C(F)(F)C(F)(F)F,1.44% [at 10.5 µM],
O=C(OCC1CCC2OC2C1)C1CCC2OC2C1 (stereo not given),,inactive
CC(C)(C(=O)c1cccnc1)c1cccnc1,1.04% [at 53.7 µM],
CC(=O)/C(C)=C/C1C(C)=CCCC1(C)C (stereo not given),-6.52%,
CCC(=O)OC(C)c1ccccc1 (stereo not given),0.205%,
OC(CCl)CCl,,inactive
C=CCS(=O)(=O)O,-1.17%,
CC1Cc2ccccc2N1NC(=O)c1ccc(Cl)c(S(N)(=O)=O)c1 (stereo not given),,inactive
CC1=NN(c2ccc(C(=O)O)cc2)C(=O)C1,4.02%,
O=C(O)c1ccc(S(=O)(=O)N(Cl)Cl)cc1,,inactive
S=C(S)NCCNC(=S)S,-8.42%,
FC(F)(F)c1ccccc1Cl,4.41%,
CC(c1cc2ccccc2s1)N(O)C(N)=O (stereo not given),,inactive
CCCCCCCOC(C)=O,-1.36%,
CCC(C)(CCC(C)C)C(=O)[O][Sn]([CH3])([CH3])[O]C(=O)C(C)(CC)CCC(C)C (stereo not given),-5.63%,

# From PubChem BioAssay (Tox21)
